Out of some 5,500 compounds screened, about 2,000 (36%) were called active. Inconclusive results (about 18%) are left out. Cut-off read from the data, not from the text of the source: active = normalized growth mostly below about 0.91 (no sharp cut-off); inconclusive = no clear call, values can overlap the other calls; inactive = mostly above about 0.92. This is one part of the list.
Experiment: chemical genetic growth profiling, strain panel (AID 1159580);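 note: tested at 20 µM; growth read once vehicle control cultures reached saturation at 30 °C; 1 = growth at the plate median or of vehicle wells; lower values mean less growth of the strain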
Conditions: growth OD
[1] = S. cerevisiae deletion strains, locus YAR019C, strain CDC15, active compounds read low
[2] = S. cerevisiae deletion strains, locus YBL105C, strain PKC1, active compounds read low
[3] = S. cerevisiae deletion strains, locus YBR135W, strain CKS1, active compounds read low
[4] = S. cerevisiae deletion strains, locus YBR136W, strain MEC1, active compounds read low
[5] = S. cerevisiae deletion strains, locus YBR160W, strain CDC28, active compounds read low
[6] = S. cerevisiae deletion strains, locus YDL017W, strain CDC7, active compounds read low
[7] = S. cerevisiae deletion strains, locus YDL028C, strain MPS1, active compounds read low
[8] = S. cerevisiae deletion strains, locus YDL101C, strain DUN1, active compounds read low
[9] = S. cerevisiae deletion strains, locus YDL108W, strain KIN28, active compounds read low
[10] = S. cerevisiae deletion strains, locus YDL132W, strain cdc53, active compounds read low
[11] = S. cerevisiae deletion strains, locus YDL214C, strain PRR2, active compounds read low
[12] = S. cerevisiae deletion strains, locus YDR052C, strain DBF4, active compounds read low
[13] = S. cerevisiae deletion strains, locus YDR054C, strain cdc34, active compounds read low
[14] = S. cerevisiae deletion strains, locus YDR226W, strain ADK1, active compounds read low
[15] = S. cerevisiae deletion strains, locus YDR477W, strain SNF1, active compounds read low
[16] = S. cerevisiae deletion strains, locus YER123W, strain YCK3, active compounds read low
[17] = S. cerevisiae deletion strains, locus YER133W, strain GLC7, active compounds read low
[18] = S. cerevisiae deletion strains, locus YFL009W, strain cdc4, active compounds read low
[19] = S. cerevisiae deletion strains, locus YFL029C, strain CAK1, active compounds read low
[20] = S. cerevisiae deletion strains, locus YFR003C, strain YPI1, active compounds read low
[21] = S. cerevisiae deletion strains, locus YFR019W, strain FAB1, active compounds read low
[22] = S. cerevisiae deletion strains, locus YFR028C, strain CDC14, active compounds read low
[23] = S. cerevisiae deletion strains, locus YGR040W, strain KSS1, active compounds read low
[24] = S. cerevisiae deletion strains, locus YGR052W, strain FMP48, active compounds read low
[25] = S. cerevisiae deletion strains, locus YGR092W, strain DBF2, active compounds read low
[26] = S. cerevisiae deletion strains, locus YHR030C, strain SLT2, active compounds read low
[27] = S. cerevisiae deletion strains, locus YHR079C, strain IRE1, active compounds read low
[28] = S. cerevisiae deletion strains, locus YHR082C, strain KSP1, active compounds read low
[29] = S. cerevisiae deletion strains, locus YHR205W, strain SCH9, active compounds read low
[30] = S. cerevisiae deletion strains, locus YIL147C, strain SLN1, active compounds read low
[31] = S. cerevisiae deletion strains, locus YJL095W, strain BCK1, active compounds read low
[32] = S. cerevisiae deletion strains, locus YJL128C, strain PBS2, active compounds read low
[33] = S. cerevisiae deletion strains, locus YJL157C, strain FAR1, active compounds read low
[34] = S. cerevisiae deletion strains, locus YJR016C, strain ILV3, active compounds read low
[35] = S. cerevisiae deletion strains, locus YJR066W, strain TOR1 (second series), active compounds read low
[36] = S. cerevisiae deletion strains, locus YJR066W, strain TOR1, active compounds read low
[37] = S. cerevisiae deletion strains, locus YKL048C, strain ELM1, active compounds read low
[38] = S. cerevisiae deletion strains, locus YKL067W, strain YNK1, active compounds read low
[39] = S. cerevisiae deletion strains, locus YKL101W, strain HSL1, active compounds read low
[40] = S. cerevisiae deletion strains, locus YKL193C, strain SDS22, active compounds read low
[41] = S. cerevisiae deletion strains, locus YKL203C, strain TOR2, active compounds read low
[42] = S. cerevisiae deletion strains, locus YLR113W, strain HOG1, active compounds read low
[43] = S. cerevisiae deletion strains, locus YLR133W, strain CKI1, active compounds read low
[44] = S. cerevisiae deletion strains, locus YLR403W, strain SFP1, active compounds read low
[45] = S. cerevisiae deletion strains, locus YML070W, strain DAK1, active compounds read low
[46] = S. cerevisiae deletion strains, locus YMR001C, strain CDC5, active compounds read low
[47] = S. cerevisiae deletion strains, locus YMR205C, strain PFK2 (second series), active compounds read low
[48] = S. cerevisiae deletion strains, locus YMR277W, strain FCP1, active compounds read low
[49] = S. cerevisiae deletion strains, locus YNL006W, strain LST8, active compounds read low
[50] = S. cerevisiae deletion strains, locus YNL020C, strain ARK1, active compounds read low
[51] = S. cerevisiae deletion strains, locus YNL161W, strain CBK1, active compounds read low
[52] = S. cerevisiae deletion strains, locus YNL183C, strain NPR1, active compounds read low
[53] = S. cerevisiae deletion strains, locus YNL207W, strain RIO2, active compounds read low
[54] = S. cerevisiae deletion strains, locus YNL222W, strain SSU72, active compounds read low
[55] = S. cerevisiae deletion strains, locus YNL307C, strain MCK1 (second series), active compounds read low
[56] = S. cerevisiae deletion strains, locus YOL078W, strain AVO1, active compounds read low
[57] = S. cerevisiae deletion strains, locus YOL136C, strain PFK27, active compounds read low
[58] = S. cerevisiae deletion strains, locus YOR061W, strain CKA2, active compounds read low
[59] = S. cerevisiae deletion strains, locus YOR119C, strain RIO1, active compounds read low
[60] = S. cerevisiae deletion strains, locus YOR231W, strain MKK1, active compounds read low
[61] = S. cerevisiae deletion strains, locus YOR329C, strain SCD5, active compounds read low
[62] = S. cerevisiae deletion strains, locus YPL031C, strain PHO85, active compounds read low
[63] = S. cerevisiae deletion strains, locus YPL153C, strain RAD53, active compounds read low
[64] = S. cerevisiae deletion strains, locus YPL204W, strain HRR25, active compounds read low
[65] = S. cerevisiae deletion strains, locus YPL209C, strain IPL1, active compounds read low
[66] = S. cerevisiae deletion strains, locus YPL256C, strain CLN2, active compounds read low
[67] = S. cerevisiae deletion strains, locus YPR025C, strain CCL1, active compounds read low
[68] = S. cerevisiae deletion strains, locus YPR106W, strain ISR1, active compounds read low
[69] = S. cerevisiae deletion strains, locus YPR111W, strain DBF20, active compounds read low
[70] = S. cerevisiae deletion strains, strain NNK1, active compounds read low
[71] = S. cerevisiae deletion strains, strain TSCII, active compounds read low
[72] = S. cerevisiae deletion strains, locus YDR150W, strain NUM1, active compounds read low
[73] = S. cerevisiae deletion strains, locus YNL153C, strain GIM3, active compounds read low
[74] = S. cerevisiae deletion strains, locus YPL055C, strain LGE1, active compounds read low

Measured: normalized growth

O=C1/C(=C/c2ccccn2)CCc2ccccc21
active: [42] 0.742
inactive: [1] 0.923 | [2] 0.944 | [3] 0.95 | [4] 0.929 | [5] 0.957 | [6] 0.954 | [7] 0.94 | [8] 0.948 | [9] 0.936 | [10] 0.936 | [11] 0.927 | [12] 0.96 | [13] 0.937 | [14] 0.948 | [15] 0.897 | [16] 0.814 | [17] 0.897 | [18] 0.929 | [19] 0.912 | [20] 0.954 | [21] 0.951 | [22] 0.935 | [23] 0.837 | [24] 0.919 | [25] 0.813 | [26] 0.88 | [27] 0.869 | [28] 0.921 | [29] 0.878 | [30] 0.939 | [31] 0.863 | [32] 0.937 | [33] 0.939 | [34] 0.94 | [35] 0.633 | [36] 0.855 | [37] 0.952 | [38] 0.928 | [39] 0.922 | [40] 0.937 | [41] 0.912 | [43] 0.935 | [44] 0.869 | [45] 0.896 | [46] 0.944 | [47] 0.948 | [48] 0.939 | [49] 0.967 | [50] 0.948 | [51] 0.941 | [52] 0.84 | [53] 0.943 | [54] 0.942 | [55] 0.913 | [56] 0.935 | [57] 0.919 | [58] 0.934 | [59] 0.91 | [60] 0.875 | [61] 0.948 | [62] 0.874 | [63] 0.883 | [64] 0.862 | [65] 0.944 | [66] 0.861 | [67] 0.945 | [68] 0.96 | [69] 0.955 | [70] 0.967 | [71] 0.93

Oc1ccc(-c2nc(-c3ccc(F)cc3)c(-c3ccncc3)[nH]2)cc1
inactive: S. cerevisiae deletion strains, locus YAL040C, strain CLN3, active compounds read low 0.975 | S. cerevisiae deletion strains, locus YCL061C, strain MRC1 (second series), active compounds read low 1.01 | [72] 1 | S. cerevisiae deletion strains, locus YER002W, strain NOP16, active compounds read low 1 | S. cerevisiae deletion strains, locus YMR307W, strain GAS1, active compounds read low 1.02 | [73] 0.999 | S. cerevisiae deletion strains, locus YNL175C, strain NOP13, active compounds read low 1.03 | S. cerevisiae deletion strains, locus YNL197C, strain WHI3, active compounds read low 1.02 | S. cerevisiae deletion strains, locus YNL224C, strain SQS1, active compounds read low 1.02 | S. cerevisiae deletion strains, locus YOR083W, strain WHI5 (second series), active compounds read low 1.03 | [74] 1.02

O=S(=O)(Oc1cc(Cl)cc(Cl)c1)c1cccc(S(=O)(=O)Oc2cc(Cl)cc(Cl)c2)c1
inactive: S. cerevisiae deletion strains, locus YAL013W, strain DEP1, active compounds read low 1.01 | S. cerevisiae deletion strains, locus YBR229C, strain ROT2, active compounds read low 1.01 | S. cerevisiae deletion strains, locus YCL061C, strain MRC1, active compounds read low 1.01 | [8] 1.01 | S. cerevisiae deletion strains, locus YDL134C, strain PPH21, active compounds read low 1.01 | [72] 1 | S. cerevisiae deletion strains, locus YEL061C, strain CIN8, active compounds read low 1.01 | S. cerevisiae deletion strains, locus YGR078C, strain PAC10, active compounds read low 1.02 | [26] 1.04 | S. cerevisiae deletion strains, locus YHR087W, strain rtc3, active compounds read low 0.996 | S. cerevisiae deletion strains, locus YJR043C, strain POL32, active compounds read low 1 | S. cerevisiae deletion strains, locus YJR075W, strain HOC1, active compounds read low 0.988 | S. cerevisiae deletion strains, locus YLR039C, strain RIC1, active compounds read low 1.1 | S. cerevisiae deletion strains, locus YLR058C, strain SHM2 (second series), active compounds read low 0.998 | S. cerevisiae deletion strains, locus YLR085C, strain ARP6, active compounds read low 1.06 | S. cerevisiae deletion strains, locus YLR262C, strain YPT6, active compounds read low 1.02 | S. cerevisiae deletion strains, locus YML094W, strain GIM5, active compounds read low 1.01 | S. cerevisiae deletion strains, locus YMR219W, strain ESC1, active compounds read low 0.998 | S. cerevisiae deletion strains, locus YMR263W, strain SAP30, active compounds read low 0.992 | [73] 1.01 | S. cerevisiae deletion strains, locus YNL298W, strain CLA4 (second series), active compounds read low 1.07 | S. cerevisiae deletion strains, locus YNL322C, strain KRE1, active compounds read low 1.01 | S. cerevisiae deletion strains, locus YNR030W, strain Alg12, active compounds read low 1.01 | S. cerevisiae deletion strains, locus YOL006C, strain TOP1, active compounds read low 1.06 | [74] 1.01 | S. cerevisiae deletion strains, locus YPL241C, strain CIN2, active compounds read low 1.03 | S. cerevisiae deletion strains, locus YPR135W, strain CTF4, active compounds read low 1.01 | S. cerevisiae strains, strain wild type, active compounds read low 1.04

O=S(=O)(CS(=O)(=O)Oc1ccc(Cl)c(Cl)c1)Oc1ccc(Cl)c(Cl)c1
active: [26] 0.85
inactive: [1] 0.95 | [2] 0.944 | [3] 0.947 | [4] 0.946 | [5] 0.946 | [6] 0.937 | [7] 0.946 | [8] 0.971 | [9] 0.937 | [10] 0.968 | [11] 0.986 | [12] 0.937 | [13] 0.932 | [14] 0.913 | [15] 0.966 | [16] 0.989 | [17] 0.969 | [18] 0.931 | [19] 0.95 | [20] 0.944 | [21] 0.946 | [22] 0.97 | [23] 0.983 | [24] 1.02 | [25] 0.905 | [27] 0.918 | [28] 1.03 | [29] 0.756 | [30] 0.943 | [31] 0.935 | [32] 0.969 | [33] 0.959 | [34] 0.951 | [35] 0.994 | [36] 1.03 | [37] 0.963 | [38] 0.983 | [39] 0.981 | [40] 0.944 | [41] 1.05 | [42] 0.962 | [43] 0.961 | [44] 0.823 | [45] 0.991 | [46] 0.94 | [47] 0.972 | [48] 0.949 | [49] 0.967 | [50] 0.955 | [51] 0.949 | [52] 1.09 | [53] 0.941 | [54] 0.955 | [55] 0.961 | [56] 0.946 | [57] 0.949 | [58] 0.984 | [59] 1.05 | [60] 1.07 | [61] 0.951 | [62] 0.948 | [63] 0.974 | [64] 0.945 | [65] 0.949 | [66] 0.945 | [67] 0.956 | [68] 0.942 | [69] 0.938 | [70] 0.956 | [71] 0.945

Source: PubChem BioAssay AID1159580 (chemical genetic matrix, 2015)
